# ChEMBL document CHEMBL1201862, “PubChem BioAssay data set” (2004)
# Among all 58,000 sequences or so, about 4,600 (7.9%) were called active. Cut-off read from the data, not from the text of the source: active = GI50 up to about 1.1 µM and inactive = higher. The sample as a whole holds a higher share of actives than the screen did. Potency and affinity values are given separately.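 The compound was tested at five concentrations on cells cultured in 96-well plates, with a 48-hour exposure period. Abbreviation: GI50, concentration required for 50% inhibition of growth.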
# Test system: SW-620
# Experiment: NCI tumour cell line growth inhibition, 48 h
row,Substance,GI50 [nM]
1,"cis-Bis[[(trimethylsilyl)methyl]amino]tetrachloroplatinum(IV), CHEMBL2146191",2400
2,"[Bis(aminomethyl)diethylsilane]tetrachloroplatinum(IV), CHEMBL2146203",483
3,"[Bis(aminomethyl)dimethylsilane]dichloroplatinum (II), CHEMBL2146201",4860
4,"[Bis(aminomethyl)pentamethylenesilane]tetrachloropaltinum(IV), CHEMBL2146204",1060
5,"[Bis(aminomethyl)pentamethylenesilane]dichloropaltinum(II), CHEMBL2146202",6700
6,"[Bis(aminomethyl)dimethylsilane]tetrachloroplatinum(IV), CHEMBL2146190",1890
7,"[Bis(aminomethyl)ethylmethylsilane]tetrachloroplatinum(IV), CHEMBL2146192",1020
8,"[Bis(aminomethyl)tetramethylenesilane]tetrachloropaltinum(IV), CHEMBL2146189",1490
9,"CISPLATIN, CHEMBL11359",3870
10,"mu-(1,7-nanodiamine-N,N')bis-(cis-aminedichloroplatimum (II)), CHEMBL2146215",32100
11,"[Bis(aminomethyl)tetramethylenesilane]dichloropaltinum(II), CHEMBL2146205",5160
